In paper PMC7862700, “An all-to-all approach to the identification of sequence-specific readers for epigenetic DNA modifications on cytosine” one finds binding signal data, which are given here for eight sequences.

Common to all, as to test: DAPPL (digital affinity profiling via proximity ligation, sequencing); 10 mM Tris-HCl pH 7.5, 50 mM NaCl, 1 mM DTT, 4% glycerol, room temperature, 30 min; GST-TFs on glutathione beads, 16-mer random dsDNA library, 0.1% formaldehyde crosslink after washing; high values mean tight binding
What all share (conditions): protein: recombinant; tags: N-terminal GST; dsDNA, one strand shown

For assay [1], the target named is T1, ERF (Homo sapiens, UniProt P50548 1-548).
T1 sequence: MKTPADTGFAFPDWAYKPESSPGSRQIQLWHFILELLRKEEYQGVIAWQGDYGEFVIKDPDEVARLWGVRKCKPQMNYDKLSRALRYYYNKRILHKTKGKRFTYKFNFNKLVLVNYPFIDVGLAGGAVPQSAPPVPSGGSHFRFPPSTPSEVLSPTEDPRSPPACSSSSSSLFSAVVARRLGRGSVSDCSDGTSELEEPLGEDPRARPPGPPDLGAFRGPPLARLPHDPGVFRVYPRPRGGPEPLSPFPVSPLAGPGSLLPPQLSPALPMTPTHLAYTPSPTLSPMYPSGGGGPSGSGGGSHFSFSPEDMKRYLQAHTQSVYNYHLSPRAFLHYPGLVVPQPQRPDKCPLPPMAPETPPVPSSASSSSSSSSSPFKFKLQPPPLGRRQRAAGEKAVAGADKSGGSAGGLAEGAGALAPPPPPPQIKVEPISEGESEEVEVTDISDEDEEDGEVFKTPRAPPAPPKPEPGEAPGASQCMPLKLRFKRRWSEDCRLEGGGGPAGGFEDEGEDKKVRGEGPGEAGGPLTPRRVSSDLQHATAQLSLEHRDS
In a few lines:
(§1)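 Binding signal is each hexamer's read frequency for a factor divided by its frequency in the tag-only sample. The factors were GST-fused human transcription factors from yeast, captured on glutathione beads, DNA-barcoded and pooled with that sample. Pools were incubated with 200 nmole of a random double-stranded 16-mer DNA library in Tris/NaCl/DTT/glycerol buffer at room temperature for 30 min, then washed, crosslinked with 0.1% formaldehyde, proximity-ligated with BsaI/T4 ligase (1 h, 37 °C), PCR-amplified and sequenced on an Illumina NextSeq500.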

Assay [2] addresses T2, ETV3L (Homo sapiens, UniProt Q6ZN32 1-361).
T2 sequence: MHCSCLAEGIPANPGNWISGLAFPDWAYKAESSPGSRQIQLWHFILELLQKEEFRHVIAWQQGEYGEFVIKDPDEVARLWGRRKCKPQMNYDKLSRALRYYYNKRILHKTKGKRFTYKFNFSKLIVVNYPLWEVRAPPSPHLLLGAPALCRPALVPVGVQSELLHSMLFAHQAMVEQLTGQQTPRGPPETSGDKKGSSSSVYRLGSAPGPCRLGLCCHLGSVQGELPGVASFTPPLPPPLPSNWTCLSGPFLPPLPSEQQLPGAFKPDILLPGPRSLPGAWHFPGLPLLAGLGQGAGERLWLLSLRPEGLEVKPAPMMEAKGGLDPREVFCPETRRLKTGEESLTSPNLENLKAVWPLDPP
In a few lines:
as §1

Assay [3] deals with T3, ETS2 (Homo sapiens, UniProt P15036 1-469).
T3 sequence: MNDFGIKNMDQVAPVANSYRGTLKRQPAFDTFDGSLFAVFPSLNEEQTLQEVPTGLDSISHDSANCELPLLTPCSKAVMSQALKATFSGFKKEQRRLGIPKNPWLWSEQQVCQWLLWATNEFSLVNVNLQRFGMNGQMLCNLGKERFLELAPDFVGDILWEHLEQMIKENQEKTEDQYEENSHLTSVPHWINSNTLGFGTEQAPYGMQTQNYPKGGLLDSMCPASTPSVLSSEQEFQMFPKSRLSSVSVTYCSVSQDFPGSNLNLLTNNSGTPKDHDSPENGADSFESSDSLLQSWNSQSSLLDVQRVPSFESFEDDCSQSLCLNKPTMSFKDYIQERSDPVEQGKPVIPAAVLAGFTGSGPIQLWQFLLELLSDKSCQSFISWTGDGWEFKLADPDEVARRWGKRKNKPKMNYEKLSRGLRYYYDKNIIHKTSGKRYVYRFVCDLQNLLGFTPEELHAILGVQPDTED
An outline of the steps:
as §1

For assay [4], the target named is T4, SPDEF (Homo sapiens, UniProt O95238 1-335).
T4 sequence: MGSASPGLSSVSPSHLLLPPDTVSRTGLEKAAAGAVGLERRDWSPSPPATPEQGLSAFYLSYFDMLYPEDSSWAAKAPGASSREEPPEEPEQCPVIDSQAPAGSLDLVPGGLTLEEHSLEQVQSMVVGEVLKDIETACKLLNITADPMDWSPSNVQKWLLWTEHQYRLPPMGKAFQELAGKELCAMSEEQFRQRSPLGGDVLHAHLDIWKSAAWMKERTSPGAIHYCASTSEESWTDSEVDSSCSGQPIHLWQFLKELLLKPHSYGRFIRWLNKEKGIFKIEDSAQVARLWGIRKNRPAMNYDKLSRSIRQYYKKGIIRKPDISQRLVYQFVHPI
An outline of the steps:
as §1

Assay [5] has as its target T5, ETV7 (Homo sapiens, UniProt Q9Y603 1-341).
T5 sequence: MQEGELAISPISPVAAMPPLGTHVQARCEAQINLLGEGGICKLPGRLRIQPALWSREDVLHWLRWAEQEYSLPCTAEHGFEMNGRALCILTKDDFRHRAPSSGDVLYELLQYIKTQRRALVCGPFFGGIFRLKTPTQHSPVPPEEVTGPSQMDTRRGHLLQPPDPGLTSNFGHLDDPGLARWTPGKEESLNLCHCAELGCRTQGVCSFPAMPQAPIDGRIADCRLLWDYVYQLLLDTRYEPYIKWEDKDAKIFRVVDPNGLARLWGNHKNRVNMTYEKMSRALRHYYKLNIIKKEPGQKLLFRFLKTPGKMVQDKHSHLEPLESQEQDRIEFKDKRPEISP
In a few lines: as §1

Assay [6] addresses T6, ELF5 (Homo sapiens, UniProt Q9UKW6-2 1-255).
T6 sequence: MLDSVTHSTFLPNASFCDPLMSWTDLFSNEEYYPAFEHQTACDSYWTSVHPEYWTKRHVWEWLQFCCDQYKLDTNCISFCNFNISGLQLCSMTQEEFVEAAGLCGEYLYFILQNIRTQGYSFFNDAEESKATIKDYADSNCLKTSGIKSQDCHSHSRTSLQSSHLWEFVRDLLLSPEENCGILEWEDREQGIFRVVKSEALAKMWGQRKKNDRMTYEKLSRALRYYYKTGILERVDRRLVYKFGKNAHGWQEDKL
In a few lines:
as §1

Assay [7] concerns the target T7, ETV3 (Homo sapiens, UniProt P41162-2 1-143).
T7 sequence: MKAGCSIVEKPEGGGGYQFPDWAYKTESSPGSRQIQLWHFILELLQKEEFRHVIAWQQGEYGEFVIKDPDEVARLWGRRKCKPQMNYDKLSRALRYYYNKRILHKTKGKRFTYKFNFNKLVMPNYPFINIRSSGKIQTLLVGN
An outline of the steps:
as §1

Assay [8] addresses ETV6 (Homo sapiens, UniProt P41212 1-452). In a few lines: as §1

ETV6, sequence (P41212 whole entry): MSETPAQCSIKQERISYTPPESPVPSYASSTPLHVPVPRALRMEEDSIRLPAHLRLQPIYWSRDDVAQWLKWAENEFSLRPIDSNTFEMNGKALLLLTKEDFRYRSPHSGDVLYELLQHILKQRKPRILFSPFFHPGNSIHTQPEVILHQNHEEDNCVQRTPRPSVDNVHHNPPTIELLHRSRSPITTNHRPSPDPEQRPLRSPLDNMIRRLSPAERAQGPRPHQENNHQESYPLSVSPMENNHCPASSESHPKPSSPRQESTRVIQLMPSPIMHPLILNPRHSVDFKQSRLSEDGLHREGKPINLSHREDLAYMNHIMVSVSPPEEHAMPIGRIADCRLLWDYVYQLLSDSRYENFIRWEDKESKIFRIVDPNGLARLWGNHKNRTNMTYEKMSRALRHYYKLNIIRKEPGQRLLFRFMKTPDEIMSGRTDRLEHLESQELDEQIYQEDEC

For the sequence CCCAAC, the binding signal in assay [1] was 1.24 fold enrichment (6-mer frequency, TF over GST control); in assay [2], 1.13 fold enrichment (6-mer frequency, TF over GST control); in assay [3], 1.13 fold enrichment (6-mer frequency, TF over GST control); in assay [4], 1.19 fold enrichment (6-mer frequency, TF over GST control); in assay [5], 1.06 fold enrichment (6-mer frequency, TF over GST control); in assay [6], 1.12 fold enrichment (6-mer frequency, TF over GST control). For the same sequence, the binding signal in assay [7] was 1.05 fold enrichment (6-mer frequency, TF over GST control); in assay [8], 1.17 fold enrichment (6-mer frequency, TF over GST control).
Take ATCCGA: the binding signal in assay [1] was 1.22 fold enrichment (6-mer frequency, TF over GST control); in assay [2] it was 1.24 fold enrichment (6-mer frequency, TF over GST control); in assay [3], 1.08 fold enrichment (6-mer frequency, TF over GST control); in assay [4] it was 1.26 fold enrichment (6-mer frequency, TF over GST control); in assay [5], 1.15 fold enrichment (6-mer frequency, TF over GST control); in assay [6], 1.25 fold enrichment (6-mer frequency, TF over GST control). The binding signal was 1.11 fold enrichment (6-mer frequency, TF over GST control) in assay [7] and 1.24 fold enrichment (6-mer frequency, TF over GST control) in assay [8].
As for GAACAC, the binding signal in assay [1] is 1.11 fold enrichment (6-mer frequency, TF over GST control); in assay [2], 1.18 fold enrichment (6-mer frequency, TF over GST control); in assay [3], 1.12 fold enrichment (6-mer frequency, TF over GST control); in assay [4], 1.26 fold enrichment (6-mer frequency, TF over GST control); in assay [5] it was 1.15 fold enrichment (6-mer frequency, TF over GST control); in assay [6], 1.17 fold enrichment (6-mer frequency, TF over GST control). The binding signal in assay [7] was 1.14 fold enrichment (6-mer frequency, TF over GST control); in assay [8], 1.13 fold enrichment (6-mer frequency, TF over GST control).
In the case of TTGGGT, the binding signal is 1.27 fold enrichment (6-mer frequency, TF over GST control) in assay [1]; 1.1 fold enrichment (6-mer frequency, TF over GST control) in assay [2]; 1.03 fold enrichment (6-mer frequency, TF over GST control) in assay [3]; 1.04 fold enrichment (6-mer frequency, TF over GST control) in assay [4]; 1.08 fold enrichment (6-mer frequency, TF over GST control) in assay [5]; 1.08 fold enrichment (6-mer frequency, TF over GST control) in assay [6].
On to CGACCC, for which the binding signal in assay [1] is 1.36 fold enrichment (6-mer frequency, TF over GST control); in assay [2], 1.28 fold enrichment (6-mer frequency, TF over GST control); in assay [3], 1.29 fold enrichment (6-mer frequency, TF over GST control); in assay [4], 1.44 fold enrichment (6-mer frequency, TF over GST control); in assay [5], 1.28 fold enrichment (6-mer frequency, TF over GST control); in assay [6], 1.26 fold enrichment (6-mer frequency, TF over GST control). The binding signal in assay [7] was 1.4 fold enrichment (6-mer frequency, TF over GST control); in assay [8], 1.29 fold enrichment (6-mer frequency, TF over GST control).
Take TACTAG: the binding signal is 1.07 fold enrichment (6-mer frequency, TF over GST control) in assay [1]; 1.04 fold enrichment (6-mer frequency, TF over GST control) in assay [2]; 1 fold enrichment (6-mer frequency, TF over GST control) in assay [3]; 1.01 fold enrichment (6-mer frequency, TF over GST control) in assay [4]; 1 fold enrichment (6-mer frequency, TF over GST control) in assay [5].
Take ACCCCG: the binding signal in assay [1] was 1.26 fold enrichment (6-mer frequency, TF over GST control); in assay [2] it was 1.33 fold enrichment (6-mer frequency, TF over GST control); in assay [3], 1.25 fold enrichment (6-mer frequency, TF over GST control); in assay [4], 1.15 fold enrichment (6-mer frequency, TF over GST control); in assay [5], 1.02 fold enrichment (6-mer frequency, TF over GST control); in assay [6], 1.21 fold enrichment (6-mer frequency, TF over GST control). Besides, the binding signal was 1.11 fold enrichment (6-mer frequency, TF over GST control) in assay [7] and 1.16 fold enrichment (6-mer frequency, TF over GST control) in assay [8].
As to TCACAT, the binding signal in assay [1] is 1.24 fold enrichment (6-mer frequency, TF over GST control); in assay [2], 1.24 fold enrichment (6-mer frequency, TF over GST control); in assay [3], 1.25 fold enrichment (6-mer frequency, TF over GST control); in assay [4], 1.44 fold enrichment (6-mer frequency, TF over GST control); in assay [5], 1.3 fold enrichment (6-mer frequency, TF over GST control); in assay [6] it was 1.14 fold enrichment (6-mer frequency, TF over GST control). The binding signal in assay [7] was 1.21 fold enrichment (6-mer frequency, TF over GST control); in assay [8] it was 1.23 fold enrichment (6-mer frequency, TF over GST control).
